Reference: the supplement of paper PMC9950053
Structures can show the parent of a compound that is named as a salt.

System: Danio rerio larvae (5 dpf)
Assay: excitability (activity period 17 minus period 16, 1-s interval sound) minus DMSO control (percentage points); higher = more acoustic excitability than DMSO larvae
Settings: 10 µM; exposure time: 3 h pre-incubation + 3 h imaging
Protocol: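 Wild-type 5 dpf zebrafish larvae (n=48 per drug, 96-well plates, 28.5 °C) were exposed to Tocris FDA-approved library compounds at 10 µM (0.1% DMSO) for 3 h before and 3 h during imaging. Images were taken every 6 s during visual (moving coloured lines) and acoustic stimuli, and larvae were tracked with the DeepLabCut-based Z-LaP Tracker. Each behavioural measure is the treated-group mean minus the DMSO vehicle control mean (n=844), in percentage points. This mapping covers compounds with 4-character plate codes.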

Row | SMILES | excitability
1 | O=C(O[C@@H]1C[C@@H]2C[C@H]3C[C@H](C1)N2CC3=O)c1c[nH]c2ccccc12 [Dolasetron mesylate] | 10.3
2 | Cn1cnc([N+](=O)[O-])c1Sc1ncnc2[nH]cnc12 [Azathioprine] | 0.781
3 | COc1cc2nc(N3CCN(C(=O)C4COc5ccccc5O4)CC3)nc(N)c2cc1OC (stereo not given) [Doxazosin mesylate] | 21.8
4 | COc1ccccc1OCCNCC(O)COc1cccc2[nH]c3ccccc3c12 (stereo not given) [Carvedilol] | 22.5
5 | CO[C@H]1/C=C/O[C@@]2(C)Oc3c(C)c(O)c4c(O)c(c5c(nc6cc(C)ccn65)c4c3C2=O)NC(=O)/C(C)=C\C=C\[C@H](C)[C@H](O)[C@@H](C)[C@@H](O)[C@@H](C)[C@H](OC(C)=O)[C@@H]1C [Rifaximin] | 5.77
6 | CC(C)[C@H]1CC[C@H](C(=O)N[C@H](Cc2ccccc2)C(=O)O)CC1 [Nateglinide] | 2.5
7 | N[C@@H]1[C@H]2CN(c3nc4c(cc3F)c(=O)c(C(=O)O)cn4-c3ccc(F)cc3F)C[C@@H]12 [Trovafloxacin mesylate] | 12.2
8 | Cc1ccccc1C(=O)Nc1ccc(C(=O)N2CCCC(O)c3cc(Cl)ccc32)c(C)c1 (stereo not given) [Tolvaptan] | 8.2
9 | O=C(O)c1cc(/N=N/c2ccc(S(=O)(=O)Nc3ccccn3)cc2)ccc1O [Sulfasalazine] | 0.715
10 | Nc1cc(N2CCCCC2)nc(N)[n+]1[O-] [Minoxidil] | 0.502
11 | Nc1nc2c(ncn2COCCO)c(=O)[nH]1 [Acyclovir] | 3.35
12 | CC1=Nc2ccc(Cl)cc2S(=O)(=O)N1 [Diazoxide] | 3.88
13 | CCOC(=O)c1ncn2c1CN(C)C(=O)c1cc(F)ccc1-2 [Flumazenil] | 2.65
14 | CCc1ccc(CCOc2ccc(CC3SC(=O)NC3=O)cc2)nc1 (stereo not given) [Pioglitazone hydrochloride] | 9.48
15 | Nc1nc(NC2CC2)c2ncn([C@H]3C=C[C@@H](CO)C3)c2n1 [Abacavir hemisulfate] | 0.611
16 | N#Cc1ccc(C(c2ccc(C#N)cc2)n2cncn2)cc1 [Letrozole] | 0.318
17 | CC(CCc1ccc(O)cc1)NCCc1ccc(O)c(O)c1 (stereo not given) [Dobutamine hydrochloride] | 9.03
18 | Cc1ccc(-c2cc(C(F)(F)F)nn2-c2ccc(S(N)(=O)=O)cc2)cc1 [Celecoxib] | 4.91
19 | O=C(NCC1CCCCN1)c1cc(OCC(F)(F)F)ccc1OCC(F)(F)F (stereo not given) [Flecainide acetate] | 6.31
20 | CC(C)n1c(/C=C/C(O)CC(O)CC(=O)O)c(-c2ccc(F)cc2)c2ccccc21 (stereo not given) [Fluvastatin sodium] | 3.75

Row | SMILES | excitability
21 | CC(C)Nc1cccnc1N1CCN(C(=O)c2cc3cc(NS(C)(=O)=O)ccc3[nH]2)CC1 [Delavirdine mesylate] | 2.93
22 | CCc1c2c(nc3ccc(OC(=O)N4CCC(N5CCCCC5)CC4)cc13)-c1cc3c(c(=O)n1C2)COC(=O)[C@]3(O)CC | 8.99
23 | COc1ccc(Cl)cc1C(=O)NCCc1ccc(S(=O)(=O)NC(=O)NC2CCCCC2)cc1 [Glibenclamide] | 2.33
24 | CC(C)C(=O)Nc1ccc([N+](=O)[O-])c(C(F)(F)F)c1 [Flutamide] | -5.48
25 | CCOc1cc(CC(=O)N[C@@H](CC(C)C)c2ccccc2N2CCCCC2)ccc1C(=O)O [Repaglinide] | 9.5
26 | Cc1cccc(C)c1OCC(C)N (stereo not given) [Mexiletine hydrochloride] | 3.31
27 | CN(C)CCC[C@@]1(c2ccc(F)cc2)OCc2cc(C#N)ccc21 [Escitalopram oxalate] | 14.5
28 | Nc1nc2[nH]cc(CCc3ccc(C(=O)N[C@@H](CCC(=O)O)C(=O)O)cc3)c2c(=O)[nH]1 [Pemetrexed] | 2.33
29 | Clc1ccccc1C(c1ccccc1)(c1ccccc1)n1ccnc1 [Clotrimazole] | 11.3
30 | CC(C)(C(=O)c1cccnc1)c1cccnc1 [Metyrapone] | 15.8
31 | CC/C(=C(\c1ccccc1)c1ccc(OCCN(C)C)cc1)c1ccccc1 [Tamoxifen citrate] | 4.81
32 | CCCCNc1cc(C(=O)O)cc(S(N)(=O)=O)c1Oc1ccccc1 [Bumetanide] | 7.06
33 | CC(C)c1nc(N(C)S(C)(=O)=O)nc(-c2ccc(F)cc2)c1/C=C/[C@@H](O)C[C@@H](O)CC(=O)O [Rosuvastatin calcium] | -2.24
34 | CCCN(CCc1cccs1)[C@H]1CCc2c(O)cccc2C1 [Rotigotine hydrochloride] | 13.6
35 | C[C@H](Cc1cc2c(c(C(N)=O)c1)N(CCCO)CC2)NCCOc1ccccc1OCC(F)(F)F [Silodosin] | 22.6
36 | COc1ccc(C[C@@H](C)NC[C@H](O)c2ccc(O)c(NC=O)c2)cc1 [Arformoterol tartrate] | 4.62
37 | CC(=O)NC[C@H]1CN(c2ccc(N3CCOCC3)c(F)c2)C(=O)O1 [Linezolid] | 6.87
38 | C[C@H]1C[C@@H]2[C@H]([C@@H](O)C[C@@]3(C)[C@H]2CC[C@]3(O)C(=O)CO)[C@@]2(C)C=CC(=O)C=C12 [Methylprednisolone] | 1.52
39 | Cc1ccsc1C(=CCCN1CCC[C@@H](C(=O)O)C1)c1sccc1C [Tiagabine hydrochloride] | -6.75
40 | OCCN(CCO)c1nc(N2CCCCC2)c2nc(N(CCO)CCO)nc(N3CCCCC3)c2n1 [Dipyridamole] | -2.85
